Measurements: PubChem BioAssay AID720542 (National Center for Advancing Translational Sciences (NCATS), 2013)
About 740 (0.21%) of roughly 360,000 compounds were called active. Entries that show only a call come without a potency. About 2% were inconclusive and are not listed. The sample as a whole holds a higher share of actives than the screen did. Values without a mark were called inactive. The call rests on the fitted dose curve; in most records, active means well fitted inhibition curve with a large enough effect; inconclusive means small, poorly fitted or top-dose-only effect; inactive means no such curve, though single readings can be large or run the other way.
Further: nearly all actives have a fitted effect of over 45% in size.
Potency means the concentration at half of the fitted maximal effect.

The compounds below were run on Plasmodium falciparum AMA1 (3D7) - RON2 peptide interaction (assay: qHTS for Inhibitors of AMA1-RON; Towards Development of Antimalarial Drug Lead: Primary Screen). Conditions: AlphaScreen AMA1-biotinylated RON2 peptide binding; series mostly up to 58.2 µM.
Text: Plasmodium, the causative agent of malaria, is one of the world's deadliest parasitic diseases. Currently there is no vaccine available and there is widespread resistance to common anti-malarial drugs. This warrants novel, alternative approaches for developing improved therapy. During infection, one such essential interaction is between two parasite proteins, the apical membrane antigen1 (AMA1) that is translocated onto the merozoite surface and the rhoptry neck protein 2 (RON2), which is transferred to the red blood cells (RBC) membrane during invasion (Besteiro et.al., 2009). Recently, the Miller lab has shown that the interaction between AMA1 and RON2 is essential for junction formation of the parasite with the host cell (Srinivasan et.al., 2011). The binding of the RON2 peptide to the hydrophobic pocket in AMA triggers the formation of the moving junction which provides a firm anchor for the parasite to pull itself into the RBC using its actin-myosin motor; an irreversible step that commits the parasite for invasion. Only one AMA1 and RON2 genes exists in Plasmodium and there are no alternate pathways. Moreover, the region corresponding to RON2 peptide is conserved in all P. falciparum isolates for which sequences are available. The key residues in the AMA1 hydrophobic pocket that binds RON2 are also conserved and indicate a functional constraint governing this essential step in invasion since a short RON2 peptide (RON2L) corresponding to the binding region on AMA1 is sufficient to compete with the native RON2 protein and inhibits invasion (Tonkin et.al, 2011). Therefore, developing small molecule inhibitors of this interaction offers a promising target opening a new arena for anti-malarial therapeutics drug design.
In collaboration with the Miller lab, a quantitative High Throughput Screen using the AlphScreen technology was developed using a recombinant his-tagged AMA1 and a biotinylated RON2 peptide. This fluorescent screen was assayed against the NIH Molecular Libraries Small Molecule Repository (MLSMR). Inhibition of this protein-protein interaction is the desired outcome of this assay. However, due the limitations of this AlphaScreen assay, a large number of artifacts were observed. An AlphaScreen counterscreen was run to identify the true inhibitors, triage compound activity, and weed out false positives.
NIH Chemical Genomics Center [NCGC]
NIH Molecular Libraries Probe Centers Network [MLPCN]
Assay Submitter (PI): Louis Miller, National Institute of Allergy and Infectious Disease (NIAID)
Two microliters of his-tagged AMA1 3D7 allele protein (final concentration 25 nM) was dispensed into a 1,536-well assay plate. Small molecules and positive control peptides were pin-transferred (23 nL or 46 nL) via Kalypsys pin-tool equipped with a 1,536-pin array, resulting in final compound and peptide concentration ranges of 91.5 nM - 57.2 µM, and 15.6 nM - 2.00 µM, respectively. Unlabeled RON2 peptide or R1 peptide ([…]) that specifically binds the 3D7 AMA1 was used as a positive control that inhibited the binding of RON2L to AMA1. After 15 minutes incubation, 1 uL of biotinylated RON2 peptide (final concentration 25 nM) or buffer were dispensed and the assay plate was incubated for an additional 30 minutes at room temperature and protected from light. This was followed by an addition of 1 uL mixture of donor and acceptor beads (10 ug/mL final concentrations for each). The plates were incubated for 30 min at room temperature and read using the EnVision(R) plate reader (PerkinElmer). Maximum inhibition response was normalized to the positive control signal while no inhibition response was normalized to the DMSO treated wells.
`CC(C)C(O)C1CCN(Cc2nc(Cc3ccccc3Cl)no2)CC1` (stereo unspecified) was tested, and the Potency was “inactive”. `COc1ccc(C2(CNC(=O)C(c3ccccc3)c3ccccc3)CCOCC2)cc1OC` was tested, and the Potency was “inactive”. For `CC(Sc1nnnn1C1CCCCC1)C(=O)O` (stereo unspecified), the Potency was “inactive”. With `CCN(CC)C(=O)CSc1nnc(-c2cnccn2)n1-c1ccc(C)cc1` the Potency was “inactive”. In the case of `CC1(C)CC(=O)c2cnc3nc4ccccc4n3c2C1`, the Potency is reported as “inactive”. In the case of `C=CCn1c(SCc2c(C(=O)OC)sc(N)c2C(=O)OC)nnc1-c1ccc(Cl)cc1`, the Potency is reported as “inactive”. In the case of `COc1ccccc1/C=N/N1CCN(Cc2ccccc2Cl)CC1`, the Potency is reported as 15.8 µM (active). For `CN(Cc1ccccc1F)c1cc2c(c3c1ccn3C)C1CCC2O1` (stereo unspecified), the Potency was 31.6 µM (active). For `O=C(O)CCCN1C(=O)c2ccccc2Sc2ncccc21`, the Potency was “inactive”. `CC(C)C(=O)NCC(c1cccs1)S(=O)(=O)c1ccc(F)cc1` (stereo unspecified) was tested, and the Potency was “inactive”. `O=C(Nc1ccc(N2CCN(C(=O)c3cccs3)CC2)cc1)c1cccnc1Cl` was tested, and the Potency was “inactive”. For `Cc1ccc(N)cc1-n1c(C)ccc1C`, the Potency was “inactive”. In the case of `CC1(C(=O)NCc2ccco2)Cc2c(-c3ccc4c(c3)OCO4)ccnc2O1` (stereo unspecified), the Potency is reported as “inactive”. `CC(=O)c1c(C)[nH]c(C(=O)OCC(=O)Nc2cc(S(=O)(=O)N3CCCCC3)ccc2C)c1C` was tested, and the Potency was “inactive”. For `CSc1c(SCc2ccccc2)cnn(Cc2ccccc2)c1=O`, the Potency was “inactive”. For `COC(=O)c1ccc(OCC(O)CN(CCO)CC(O)Cn2ccc3ccccc32)cc1` (stereo unspecified), the Potency was “inactive”. With `CCCN(CCC)CC(O)COc1ccccc1C(=O)Nc1ccccc1` (stereo unspecified) the Potency was “inactive”. `Oc1ccc2ccccc2c1N=Nc1nccs1` was tested, and the Potency was 28.2 µM (active). For `Cc1ccc(C(=O)NCCc2nnc(SCC(=O)Nc3cccc(C(=O)O)c3)n2C)cc1`, the Potency was “inactive”. In the case of `c1ccc(CCC2=NCCn3cccc32)cc1`, the Potency is reported as “inactive”. In the case of `COc1ccc2c(c1)c(=Cc1ccc(N(C)C)cc1)c1cc(-c3ccccc3)[n+](C)n12`, the Potency is reported as 17.8 µM (active). In the case of `Cc1ccc(OCC(=O)Nc2cccc3c2CCCC3)cc1C`, the Potency is reported as “inactive”. With `C[C@H](CO)N1C[C@H](C)[C@@H](CN(C)C(=O)NC2CCCCC2)Oc2ccc(NC(=O)c3ccncc3)cc2C1=O` the Potency was “inactive”. For `CN1CCN(Cc2nc3cc(NC(=O)COc4ccc([N+](=O)[O-])cc4)ccc3n2C)CC1`, the Potency was “inactive”. In the case of `Cn1ccc(=Nc2ccc(NC(=O)c3ccc(N=c4ccn(C)c5ccc([N+](=O)[O-])cc45)cc3)cc2)cc1`, the Potency is reported as “inactive”. `COc1ccc(N2CCN(C(=S)Nc3ccc(S(N)(=O)=O)cc3)CC2)cc1` was tested, and the Potency was “inactive”. In the case of `Nc1ccc2c(c1)C(=Cc1cccnc1)c1ccccc1-2`, the Potency is reported as 20 µM (active). For `CCCCN(C(=O)c1ccc(OC(F)(F)F)cc1)c1c(N)n(CCC)c(=O)[nH]c1=O`, the Potency was “inactive”. With `CCCCc1nc2c(=O)[nH]c3ccccc3c2o1` the Potency was “inactive”. `CCCOc1cc(C)c(S(=O)(=O)n2nnc3ccccc32)cc1C` was tested, and the Potency was “inactive”. `C=CCNc1nc(N)c(C(=C(C#N)C#N)c2ccccc2)s1` was tested, and the Potency was “inactive”. `CN(c1ccccc1)S(=O)(=O)c1ccc2[nH]c(=O)[nH]c2c1` was tested, and the Potency was “inactive”. In the case of `Cc1ccc(S(=O)(=O)/N=C(\CN2CCOCC2)N2CCOCC2)cc1`, the Potency is reported as “inactive”. In the case of `CC(C)CC(=O)N1CCN(Cc2cccc(Cl)c2)CC1`, the Potency is reported as “inactive”. In the case of `OC(c1ccc(Cl)cc1)C(CN1CCOCC1)c1ccccc1` (stereo unspecified), the Potency is reported as “inactive”. In the case of `O=C(NC1CCCC1)C(NS(=O)(=O)c1ccc(Br)s1)c1ccccc1` (stereo unspecified), the Potency is reported as “inactive”. In the case of `CC(C)(C)C1CCC(=O)N2CCC[C@]2(c2ccccc2)C1` (stereo partly specified), the Potency is reported as “inactive”. With `COCCOC(=O)C1=C(C)NC(=O)NC1c1cc2c(cc1Br)OCO2` (stereo unspecified) the Potency was “inactive”. `O=C(OCC#CCSc1nnc(-c2ccncc2)o1)c1sc2ccccc2c1Cl` was tested, and the Potency was “inactive”. In the case of `Cc1csc(=O)n1CCC(=O)OCC(=O)Nc1ccc(N2CCOCC2)cc1`, the Potency is reported as “inactive”. `CCCCN(C(=O)c1nn(C)c(=O)c2ccccc12)c1c(N)n(CCC)c(=O)[nH]c1=O` was tested, and the Potency was “inactive”. `CCCC1CC(C)(C(=O)Cn2[nH]c(=O)ccc2=O)OC1=O` (stereo unspecified) was tested, and the Potency was “inactive”. For `COc1ccc(C)cc1S(=O)(=O)Nc1cccc(Cl)c1Cl`, the Potency was “inactive”. With `CC(NC(=O)c1ccc(N2CCNCC2)c([N+](=O)[O-])c1)C12CC3CC(CC(C3)C1)C2` (stereo unspecified) the Potency was “inactive”. In the case of `O=C(CSc1nnc(-c2cccs2)n1Cc1ccccc1)N1CCc2ccccc2C1`, the Potency is reported as “inactive”. In the case of `Oc1cc(O)c2c(c1)OC(c1ccc(O)c(O)c1)C(O)C2` (stereo unspecified), the Potency is reported as “inactive”. With `CCCN(CCC)S(=O)(=O)c1ccc(C(=O)N2CC3CCC(CC3)C2)cc1` the Potency was “inactive”. In the case of `COc1cccc(-n2c(=O)c3c(C)c(C(=O)N(C)C)sc3n(CC(=O)NCCc3ccc(OC)c(OC)c3)c2=O)c1`, the Potency is reported as “inactive”. In the case of `Cc1ccc([N+](=O)[O-])c(OCCCNCC(C)O)c1` (stereo unspecified), the Potency is reported as “inactive”. With `COc1cc(C(=O)NNC(=O)CN2C(=O)NC3(CCCC3)C2=O)cc(OC)c1OC` the Potency was “inactive”. In the case of `O=C(Nc1ccc2c(c1)nc1n2CCCCC1)c1cc(S(=O)(=O)N2CCOCC2)ccc1Cl`, the Potency is reported as “inactive”. `CC(CC(=O)Nc1ccc(F)cc1F)S(=O)(=O)c1ccc2c(c1)NC(=O)CO2` (stereo unspecified) was tested, and the Potency was “inactive”. For `CCOC(=O)C1=C(CC)Nc2ccccc2N=C1NC(=O)c1cccc(S(=O)(=O)N2CCCC2)c1`, the Potency was “inactive”. For `COc1ccc(CN2CCC(c3nc4ccc(Cl)cc4[nH]3)CC2)cc1`, the Potency was “inactive”. For `Cc1ccc(-n2ncc(C(=O)NC3CC3)c2C2CCN(C(=O)OC(C)(C)C)CC2)c(C)c1`, the Potency was “inactive”. In the case of `COc1ccccc1CN1CCN(C(=O)Cc2ccccc2)CC1`, the Potency is reported as “inactive”. With `CCc1c(C)[nH]c(=S)c(C#N)c1C` the Potency was “inactive”. For `NC(=O)CCCC1=NS(=O)(=O)c2ccccc2N1`, the Potency was “inactive”. With `Cc1c(S(=O)(=O)NCc2ccccc2)c(=O)n(C)c(=O)n1C` the Potency was “inactive”. With `CCOC(=O)C1(Cc2ccccc2C(F)(F)F)CCN(C(=O)c2cc(C)n(C)n2)CC1` the Potency was “inactive”. For `Cc1ncoc1C(=O)NCCC(c1ccccc1)c1ccccc1`, the Potency was “inactive”. Work on `Cc1ccccc1NC(=O)COC(=O)c1cc(C)n(C2CC2)c1C` yielded an activity change, negative = inhibition of 4.53% [at 11.6 µM]. In the case of `CCCC1(C(=O)OC)NC(c2ccco2)C2C(=O)N(C)C(=O)C21` (stereo unspecified), the Potency is reported as “inactive”. With `CN(C)C(=O)CSc1n[nH]c(-c2ccco2)n1` the Potency was “inactive”. With `CCCCC(O)C1=C[N+](=O)CC=C1` (stereo unspecified) the Potency was “inactive”. In the case of `CCOC(=O)C1CCCN(C(=O)c2ccc(CS(=O)(=O)c3ccc(Br)cc3)o2)C1` (stereo unspecified), the Potency is reported as “inactive”.
